Many of the other results were omitted from the sample, so hits are more common in it than they were.
RMI FANCM FP: disruptors of RMI1/RMI2 association with MM2 peptide – biochemical, fluorescence polarization, human, primary screen; RMI core complex with F-MM2 peptide; hits give low values; FP signal (polarization) at 33 µM; 70,000 tested, 0.58% active; in the data active = FP signal below about 40
Starred values were filed as active, the others as inactive.

SMILES	RMI FANCM FP
CCOC(=O)Cn1c(=NC(=O)c2cc(C)n(CC)n2)sc2cc3c(cc21)OCO3	61
Cc1ccc(OCC(=O)Nc2cc(-c3ccco3)nn2-c2nc(C)c(C)c(=O)[nH]2)cc1	42
O=C1C([N+](=O)[O-])=C(O)c2cccc3cccc1c23	-1*
N#C/C(=C\Nc1ccc(S(=O)(=O)NC(N)=O)cc1)c1nc(-c2ccc(Cl)cc2)cs1	15*
NC(=O)c1ccc[n+](CC(=O)c2ccc(Cl)c(Cl)c2)c1	62
CN1C(=O)c2cccc(N)c2C1=O	-41*
O=C(Nc1ccc2c(c1)N(C(=O)c1ccco1)CC2)c1ccc2c(c1)OCO2	68
CCOc1ccc(-c2nc(SCC(=O)NCC3CCCO3)c3c(=O)n(C)c(=O)n(C)c3n2)cc1 (stereo unspecified)	69
COc1cccc(CSc2nc(CC(=O)NC3CC3)cc(=O)[nH]2)c1	54
Cc1[nH]c2ccccc2c1C(c1ccc(OC(F)F)cc1)c1c(C)[nH]c2ccccc12	36
CN(C)C(=O)CS(=O)(=O)c1ccc(Cl)cc1	63
CCOC(=O)C1=C(O)CN=C1C	51
Cc1ccc(/C=N\NC(=O)c2cc([N+](=O)[O-])cc([N+](=O)[O-])c2)cc1	61
CCN1CCCc2cc(CCNC(=O)c3ccccc3C(F)(F)F)ccc21	0*
CCOC(=O)c1oc2ccccc2c1NC(=O)c1ccc(C(C)(C)C)cc1	61
CCOc1ccc2c(c1)=CC(=Cc1sc(=S)n(CC3CCCO3)c1O)C(=O)N=2 (stereo unspecified)	23*
CCOC(=O)CSc1nc2cc(C(=O)OC)ccc2c(=O)n1Cc1ccc(Cl)cc1	66
O=S(=O)(NC1CCCCC1)c1ccc(Cl)cc1I	57
Nc1nc2c(c(C(F)(F)F)n1)CCc1ccccc1-2	56
CC(=O)Nc1nnc(-c2ccc3c(c2)OCO3)o1	64
Cc1cc(C)nc(SCc2c(C(=O)NCc3ccc(F)cc3)nnn2-c2ccccc2)n1	67
O=C(Nc1csc(-c2ccc(Oc3ccc(-c4nc(NC(=O)c5nc6ccccc6s5)cs4)cc3)cc2)n1)c1nc2ccccc2s1	31*
O=C(Nc1cnc2ccccc2c1)C1CCN(c2ccc(-c3ccco3)nn2)CC1	26*
COc1ccc(Oc2ccc([N+](=O)[O-])cc2-c2nc(-c3ccccn3)no2)cc1	59
Cc1cccnc1NC(=O)CCn1cnc2c(cnn2-c2ccc(F)cc2)c1=O	73
SMILES	RMI FANCM FP
CN(C)CCCN1C(=O)C(=O)C(=C(O)c2ccc(F)cc2)C1c1ccco1 (stereo unspecified)	56
COc1ccc(S(=O)(=O)N2CCN(S(=O)(=O)c3ccc(OC)c(C)c3)C(C)C2)cc1C (stereo unspecified)	59
Cc1onc(-c2ccccc2)c1C(=O)NC1C(=O)N2[C@@H]1SC(C)(C)[C@@H]2C(=O)O (stereo partly specified)	9*
CN(C)c1ccc(/C=C/c2ccncc2)cc1	25*
Cc1cc(C)c(C#N)c(N2CCN(c3ccccc3)CC2)n1	50
Cc1c(C)c(C)c(C(=O)CCc2cccc(N=Cc3cc(Cl)cc(Cl)c3O)c2)c(C)c1C	40
Cc1cc(=O)oc2cc(O)ccc12	51
O=c1/c(=C/c2ccccc2)sc2nnc(-c3ccc(Cl)cc3)n12	52
CCOC(=O)c1c(N=c2oc3c(OC)cccc3cc2C(=O)Nc2ccc(C)cc2)sc2c1CCCC2	58
CCCN1CCCc2cc(CCNC(=O)c3c(F)cccc3F)ccc21	59
Cc1ccc(NC(=O)CS(=O)(=O)c2cccs2)cc1F	64
CCOC(=O)c1[nH]c2c(c1C)C(=O)CCC2	59
COCCN1CCCc2ccc(NS(=O)(=O)Cc3ccc(Cl)cc3)cc21	-27*
C[C@]12CCC3c4ccc(OC(=O)CCC(=O)O)cc4CCC3C1CCC2=O (stereo partly specified)	53
O=C(Oc1cc(O)cc2c1C[C@@H](OC(=O)c1cc(O)c(O)c(O)c1)[C@@H](c1ccc(O)c(O)c1)O2)c1cc(O)c(O)c(O)c1	54
O=C(Nc1ccc(N=Nc2ccccc2)cc1)c1ccccc1Cl	59
N#Cc1ccc(CSc2nccc(-c3ccc4c(c3)OCO4)n2)cc1	168
CCCOc1ccc(-c2csc(NC(=O)C3CCCN(S(C)(=O)=O)C3)n2)cc1 (stereo unspecified)	90
Cc1ccc2sc(N(Cc3ccccn3)C(=O)Cc3ccc(S(C)(=O)=O)cc3)nc2c1C	80
CC1(C)CC(=O)c2c(nc3sc(C(=O)NCC4CCCO4)c(N)c3c2-c2ccccc2)C1 (stereo unspecified)	53
CCCC(=O)NCCc1ccc2c(c1)CCCN2CCC	62
Cc1cc(-c2nnc(N)o2)n(C)n1	66
CC1(C)COc2ccc(N)cc2NC1=O	37*
CC(C)N1CCc2c(sc(NC(=O)c3ccc(S(=O)(=O)N4CCCCCC4)cc3)c2-c2nc3ccccc3s2)C1	3
O=c1c2cnn(-c3ccccc3)c2nnn1/N=C\c1ccc([N+](=O)[O-])cc1	43
SMILES	RMI FANCM FP
O=C(Cc1ccc(Cl)cc1)N(Cc1cccnc1)c1nc2c(F)cc(F)cc2s1	75
CCOC(=O)N1CCN(CC(O)COc2ccc(-c3ccccc3)cc2)CC1 (stereo unspecified)	65
O=C(CSc1nc2ccccc2o1)N1CCOCC1	72
Cc1c(O)ccc2c(CN3CCC4(CC3)OCCO4)cc(=O)oc12	25*
O=C(O)c1ccccc1C(=O)N1CCN(C2c3ccccc3-c3ccccc32)CC1	32*
O=C(CCn1nc(-c2ccccc2)cc1-c1ccccc1)N=Nc1c(O)[nH]c2ccccc12	61
Cc1ccc(C(=O)NCCCN2CCN(c3ccccc3)CC2)cc1C	67
CCOc1cc(C(=O)Nc2nc3ccc(C(=O)OC)cc3s2)cc(OCC)c1OCC	64
O=C(Nc1cc2ccccc2cc1NC(=O)c1ccc([N+](=O)[O-])cc1)c1ccc([N+](=O)[O-])cc1	69
COc1cn(CC(=O)Nc2ccc(Br)cc2)c(CN2CCC(C)CC2)cc1=O	57
CCN1CCC[C@H]1CNC(=O)c1c(OC)ccc(Br)c1OC	59
Cc1ccc2oc(C(=O)NCCn3c(C)cc4ccccc43)cc2n1	26*
CCOC(=O)c1c(C)nc2cc(C)ccn12	54
O=C(Cc1ccccc1)Nc1nc(-c2cccnc2)cs1	49
CC(=O)Oc1ccccc1C(=O)Oc1ccccc1C(=O)O	59
Cc1ccc2sc(=NC(=O)c3ccc(Br)cc3)n(C)c2c1C	66
CSc1cccc(C(=O)Nc2ccc(S(N)(=O)=O)cc2)c1	60
Cc1cc(=O)oc2c(O)c(O)ccc12	66
O=S(=O)(O)c1nc2ccccc2o1	61
COc1ccc(NC(=O)C23CCC(C)(C(=O)C2Br)C3(C)C)cc1 (stereo unspecified)	60
CCNC(=O)C1Cc2ccccc2N1C(=O)/C=C\c1ccc([N+](=O)[O-])cc1 (stereo unspecified)	62
O=C(CSc1ccc(NC(=O)C2CC2)nn1)Nc1ccc(F)c(F)c1	82
CN(C)c1ccc(NC(=O)CCc2csc(NC(=O)Nc3ccccc3)n2)cc1	64
CCCCC(=O)Nc1nc2c(Br)cccc2s1	61
O=C(Nc1nc(-c2ccccn2)cs1)c1ccc2ncsc2c1	84
O=C(Nc1cccc(C(F)(F)F)c1)c1ccc([N+](=O)[O-])o1	52

Screening data from PubChem.
